From PubChem BioAssay (NCI)
This is part of a sample that, as a whole, favours compounds with a hit. Of some 83,000 tested, about 20% had one in any assay.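 Plates (96-well) were seeded with cells, treated with compound at one concentration, and incubated for 48 hours before percent growth was determined.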 Unmarked numbers belong to inactive results. Activity calls are given as the source filed them. Rule for the calls: active = growth percent below 10; inactive = the rest.

tested on: HL-60(TB) leukemia; assay: NCI-60 one-dose screen, 48 h (100 = growth as untreated, 0 = no growth, -100 = all killed); conditions: 10 µM unless noted

Row | Structure (SMILES) | growth
1 | COc1cc(CNC(=O)Cc2ccccc2)ccc1OCc1cn(-c2ccc(F)cc2)nn1 | 104%
2 | CSc1nc(N)c2[nH]c(-c3cc4ccccc4[nH]c3=O)nc2n1 | 88.8%
3 | CN1CCN(Cc2ccc(NC(=O)c3cncc(C#Cc4cnn5ccccc45)c3)cc2C(F)(F)F)CC1 | -21.3% (active)
4 | O=c1ccc(N=Nc2ccccc2)ccc1Cl | 42.8%
5 | CNC(=O)c1cc(Oc2ccc(NC(=O)Nc3ccc(Cl)c(C(F)(F)F)c3)c(F)c2)ccn1 | -17.4% (active)
6 | COc1ccc(S(=O)(=O)NCCNc2nccc(-c3c(-c4ccccc4)nc4sccn34)n2)cc1 | 25.4%
7 | O=C1NC(=O)C2C(=O)NC(=O)C1C21CCc2ccccc21 (stereo not given) | 117%
8 | CC(=O)NC(CCC(=O)c1ccccc1)C(=O)O (stereo not given) | 75.9%
9 | COc1cc(-c2cnc3nonc3n2)c(OC)c2c1OCO2 | 88.8%
10 | O=C(N=Nc1c(O)[nH]c2ccccc12)Nc1ccc(F)cc1 | 94.5%
11 | CCn1c2ccc(N(C)C)cc2c2cc(N(C)C)ccc21 | 66.1%
12 | CCN(CCCCCCCCCCN1CC(=O)N(CCCCCCCCCCN(CC)Cc2ccccc2OC)CC1=O)Cc1ccccc1OC | -67.9% (active)
13 | Cc1cc(N2CCSCC2)nc(NC2CCCC(Nc3ccnc4cc(Cl)ccc34)C2)n1 (stereo not given) | -68.7% (active)
14 | O=c1[nH]c2cc(Cl)c(Cl)cc2n2cc3ncccc3c12 | 65.5%
15 | COc1ccc(/C(C)=C(\c2ccc(OCCN3CCOCC3)cc2)c2ccc(OC(=O)C3CCCCC3)cc2)cc1 | 126%
16 | CCN(CC)Cc1cc(Nc2c3ccc(Cl)cc3nc3c(C)cccc23)ccc1O | -19.7% (active)
17 | CN1CCN(CCCN2c3ccccc3Sc3ccc(C(F)(F)F)cc32)CC1 | 83.8%
18 | COc1ccc(C/C(C)=C(\c2ccc(Cl)cc2)c2ccc(OCCN3CCCCCC3)cc2)cc1 | 30.7%
19 | COc1cc(C(F)(F)F)ccc1-c1cc(-c2ccc(F)cc2)n[nH]1 | 115%
20 | O=C(O)c1ccc2c3c(ncnc13)-c1ccccc1C2=O | 85.1%

Row | Structure (SMILES) | growth
21 | O=C(CCl)Nc1cc(O)c2c(c1)C(=O)c1cccc(O)c1C2=O | -44.4% (active)
22 | Cn1cc(C=O)c2ccccc21 | 92.8%
23 | C/C(=C\c1csc(C)n1)[C@@H]1C[C@@H]2O[C@]2(C)CCC[C@H](C)[C@H](O)[C@@H](C)C(=O)C(C)(C)[C@@H](O)CC(=O)N1 | 0.771% (active)
24 | COc1cc(-c2c(-c3ccccc3)c[nH]c2C(=O)NCCCO)c(OC)c2c1OCO2 | 91.4%
25 | COC1=CC=CC2(OC)C3(O)CCCc4cccc(c43)N3C(=O)COC132 (stereo not given) | 98.6%
26 | COc1ccc(C(=O)Nc2cccc(C3CCc4c(cc(OC)c(OC)c4OC)O3)c2)cc1 (stereo not given) | 10.7%
27 | COc1ccc(NC(=S)N/N=C/c2ccccc2SSCCC(=O)OC[C@H]2O[C@H](O)[C@H](O)[C@@H](O)[C@@H]2O)cc1 | 75.1%
28 | Cn1cc(-c2nonc2-c2cn(C)c3ccccc23)c2ccccc21 | -27% (active)
29 | COc1ccc(C2C(C#N)=C(N)Oc3c2sc2c(Br)cccc32)cc1 (stereo not given) | -9.13% (active)
30 | FC(F)(F)c1ccc(-c2cnc(Cl)nc2NCc2cc(C(F)(F)F)cc(C(F)(F)F)c2)cc1 | 5.98% (active)
31 | CCOC(=O)c1cc2c(n1Cc1cc(OC)c(OC)c(OC)c1)-c1nc(N)sc1CCC2 | 13.2%
32 | OCc1ccc(N2CCc3cccc(F)c3C2)cc1Cl | 80.5% [0.1 µM]
33 | Cc1ccccc1NC(=O)N/C(N)=N/c1nc(-c2cccc([N+](=O)[O-])c2)cs1 | 6.06% (active)
34 | COc1ccc(-c2nnc(SCC(=O)Nc3ccc(C(=O)/C=C/c4ccc(Cl)cc4)cc3)o2)cc1OC | 93.1%
35 | O=S(=O)(O)c1cc(O)c2c(N=Nc3ccc(Nc4ccccc4)c4c(S(=O)(=O)O)cccc34)cc(S(=O)(=O)O)cc2c1 | 82.7%
36 | COc1nc2ccccc2cc1/C=C1/C=C(c2ccccc2)NC1=O | -8.46% (active)
37 | Cc1[nH]n(C(=O)c2ccncc2)c(=O)c1N=Nc1ccc(O)c(C(=O)O)c1 | 53.4%
38 | O=C(Nc1ccc(CN2CCOCC2)c(C(F)(F)F)c1)c1nc2ccc3[nH]ncc3c2c2c1CCCC2 | 98.1%
39 | CCN(CC)CCNc1c(C)cc(CO)c(Cl)c1C | 107%
40 | CC(C)Cc1ccc([C@H](C)C(=O)O)cc1 | 92.9%
